According to the supplement of paper PMC10849652:
About 8,800 targets were measured; listed, in parts, are those with a hit and a random draw of the rest. About 0.5% of all pairs of compound and target were hits.

Key:
Test in all cases: log2 fold change, soluble protein after heating vs DMSO (PISA); higher = thermal stabilisation; K562 lysate, 10 uM; active = over 0.2 and 3.5 SD of the protein, either way, in both replicates (recomputed)
erlotinib = compound: C#Cc1cccc(Nc2ncnc3cc(OCCOC)c(OCCOC)cc23)c1 [erlotinib]
Summary of the method: (§1)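 To prepare the extract, K562 pellets were dounce-homogenised in PBS pH 7.4 with 1 mM MgCl2, giving crude material at 1 mg/mL protein. This was treated with 10 μM compound for 30 min, then heated in aliquots for 3 min over 48°C-58°C before pooling and addition of NP-40 to 0.5% at 4°C. Centrifugation at 21,000xg for 90 min left soluble protein in the supernatant, which TMTpro 16plex LC-MS/MS quantified with equalised channel sums. Results are log-two fold changes in thermal stability compared with solvent controls, from duplicates.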

[1] = compound: C/C(=N\NC(=O)C1=CC(=CC=C1)S(=O)(=O)N2CCOCC2)/C3=C(C=CC(=C3)Cl)O
Summary of the method: as §1

[2] = compound: C1=CC(=CC=C1C2=NC3=C(N2)C=C(C=C3)C(=O)N)OC4=CC=C(C=C4)Cl
Summary of the method: as §1

[3] = compound: C1=CC2=C(C=CC(=C2)/C=C\3/C(=O)NC(=NCC4=CC=CS4)S3)N=C1
Summary of the method: as §1

[4] = compound: C1=CC2=NC=CN=C2C=C1/C=C/3\C(=O)NC(=O)S3
Summary of the method: as §1

[5] = compound: C1=CC=C(C=C1)C2=NC(=C(N2)C3=CC=NC=C3)C4=CC(=C(C=C4)Cl)O
Summary of the method: as §1

[6] = compound: C1=CC=C2C(=C1)C3=NNC4=CC=CC(=C43)C2=O
Summary of the method: as §1

[7] = compound: C1CCN(C1)C(=O)NC2=CC=CC(=C2)NC3=NC=C(C(=N3)NCCC4=CN=CN4)Br
Summary of the method: as §1

[8] = compound: C1CN(CCC1(CC2=CC=C(C=C2)Cl)N)C3=NC=NC4=C3C=CN4
Summary of the method: as §1

IRAK-1-4 Inhibitor I = compound: C1COCCN1CCN2C3=CC=CC=C3N=C2NC(=O)C4=CC(=CC=C4)[N+](=O)[O-] [IRAK-1-4 Inhibitor I]
Summary of the method: as §1

Measured: log2 fold change

SSBP3 (UniProt Q9BWW4)
inactive: erlotinib 0.038 | [1] -0.09 | [2] 0.004 | [3] 0.026 | [4] 0.129 | [5] -0.048 | [6] 0.018 | [7] -0.054 | [8] 0.013 | IRAK-1-4 Inhibitor I 0.041

SP1 (UniProt P08047)
inactive: erlotinib -0.012 | [1] -0.04 | [2] 0.053 | [3] 0.093 | [4] -0.047 | [5] 0.007 | [6] 0.04 | [7] 0.004 | [8] 0.013 | IRAK-1-4 Inhibitor I 0.034

SRM (UniProt P19623)
inactive: erlotinib -0.006 | [1] 0.039 | [2] 0.017 | [3] -0.001 | [4] 0.014 | [5] 0.004 | [6] -0.003 | [7] 0.017 | [8] 0.027 | IRAK-1-4 Inhibitor I 0.007

STIM1 (UniProt Q13586)
inactive: erlotinib -0.037 | [1] 0.089 | [2] -0.014 | [3] 0.021 | [4] 0.001 | [5] -0.016 | [6] -0.059 | [7] -0.009 | [8] 0.005 | IRAK-1-4 Inhibitor I -0.01

SYK (UniProt P43405)
inactive: erlotinib -0.004 | [1] -0.007 | [2] 0.017 | [3] 0.039 | [4] -0.033 | [5] 0.021 | [7] -0.013 | [8] -0.038 | IRAK-1-4 Inhibitor I 0.053

SPHK1 isoform 2 (UniProt Q9NYA1)
UniProt Q9NYA1, sequence (Q9NYA1 whole entry, looked up): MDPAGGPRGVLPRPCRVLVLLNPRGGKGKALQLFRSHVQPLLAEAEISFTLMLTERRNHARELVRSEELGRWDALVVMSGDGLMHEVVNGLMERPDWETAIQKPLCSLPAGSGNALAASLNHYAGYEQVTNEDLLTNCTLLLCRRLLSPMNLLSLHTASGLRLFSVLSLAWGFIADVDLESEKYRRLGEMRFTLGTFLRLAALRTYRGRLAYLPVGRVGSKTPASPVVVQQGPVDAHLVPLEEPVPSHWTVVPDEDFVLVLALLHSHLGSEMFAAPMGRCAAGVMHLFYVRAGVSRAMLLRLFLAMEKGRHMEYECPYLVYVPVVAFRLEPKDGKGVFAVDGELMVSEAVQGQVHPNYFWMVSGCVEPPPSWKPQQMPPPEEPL
inactive: erlotinib -0.055 | [1] -0.462 | [2] -0.059 | [3] 0.038 | [4] 0.034 | [5] -0.097 | [6] -0.066 | [7] 0.016 | [8] 0.038 | IRAK-1-4 Inhibitor I 0.018

SNAP23 (UniProt O00161)
UniProt O00161, sequence (O00161 whole entry, looked up): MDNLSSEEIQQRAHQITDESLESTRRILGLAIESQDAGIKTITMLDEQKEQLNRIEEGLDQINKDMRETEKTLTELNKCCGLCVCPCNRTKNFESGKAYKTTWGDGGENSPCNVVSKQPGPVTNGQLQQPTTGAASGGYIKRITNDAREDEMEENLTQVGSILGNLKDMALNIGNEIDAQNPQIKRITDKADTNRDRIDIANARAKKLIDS
inactive: erlotinib -0.01 | [1] 0.037 | [2] -0.025 | [3] 0.047 | [4] 0.02 | [5] 0.039 | [6] 0.022 | [7] 0.018 | [8] 0.03 | IRAK-1-4 Inhibitor I 0.038

SLC11A2 isoform 3 (UniProt P49281)
inactive: erlotinib -0.005 | [1] -0.041 | [2] -0.009 | [3] -0.013 | [4] 0 | [5] 0.011 | [6] 0.046 | [7] -0.004 | [8] 0.026 | IRAK-1-4 Inhibitor I 0.024

SLC40A1 (UniProt Q9NP59)
UniProt Q9NP59, sequence (Q9NP59 whole entry, looked up): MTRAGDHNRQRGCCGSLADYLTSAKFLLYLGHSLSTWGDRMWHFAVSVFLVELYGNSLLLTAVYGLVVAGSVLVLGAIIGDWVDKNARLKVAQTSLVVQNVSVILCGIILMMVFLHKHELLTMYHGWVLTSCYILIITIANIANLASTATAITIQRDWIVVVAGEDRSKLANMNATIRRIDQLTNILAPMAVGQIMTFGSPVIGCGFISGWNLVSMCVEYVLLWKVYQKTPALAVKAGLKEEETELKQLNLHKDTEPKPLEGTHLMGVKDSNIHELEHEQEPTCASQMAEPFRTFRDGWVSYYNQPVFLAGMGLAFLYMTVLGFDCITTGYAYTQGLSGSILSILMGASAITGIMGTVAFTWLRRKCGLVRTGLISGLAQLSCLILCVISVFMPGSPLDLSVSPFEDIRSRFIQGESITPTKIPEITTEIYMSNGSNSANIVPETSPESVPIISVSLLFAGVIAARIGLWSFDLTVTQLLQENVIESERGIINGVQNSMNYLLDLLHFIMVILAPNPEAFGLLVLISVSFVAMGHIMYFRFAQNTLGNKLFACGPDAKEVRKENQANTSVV
inactive: erlotinib 0.188 | [1] -0.035 | [2] 0.233 | [3] 0.042 | [5] -0.052 | [6] -0.122 | [7] -0.015 | [8] 0.05 | IRAK-1-4 Inhibitor I 0.048

STK17B (UniProt O94768)
UniProt O94768, sequence (O94768 whole entry, looked up): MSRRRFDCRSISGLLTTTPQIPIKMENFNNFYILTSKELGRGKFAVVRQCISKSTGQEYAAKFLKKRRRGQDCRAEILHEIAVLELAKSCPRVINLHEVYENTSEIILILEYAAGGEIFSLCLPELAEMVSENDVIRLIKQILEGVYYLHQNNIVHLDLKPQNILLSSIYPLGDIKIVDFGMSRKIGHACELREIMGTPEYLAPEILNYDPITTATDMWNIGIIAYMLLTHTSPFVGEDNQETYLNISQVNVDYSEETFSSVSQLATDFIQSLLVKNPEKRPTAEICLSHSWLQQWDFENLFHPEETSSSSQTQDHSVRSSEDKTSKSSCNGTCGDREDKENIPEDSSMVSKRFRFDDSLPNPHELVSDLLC
inactive: erlotinib -0.041 | [2] -0.341 | [5] -0.022 | IRAK-1-4 Inhibitor I -0.065

TAOK2 (UniProt Q9UL54)
UniProt Q9UL54, sequence (Q9UL54 whole entry, looked up): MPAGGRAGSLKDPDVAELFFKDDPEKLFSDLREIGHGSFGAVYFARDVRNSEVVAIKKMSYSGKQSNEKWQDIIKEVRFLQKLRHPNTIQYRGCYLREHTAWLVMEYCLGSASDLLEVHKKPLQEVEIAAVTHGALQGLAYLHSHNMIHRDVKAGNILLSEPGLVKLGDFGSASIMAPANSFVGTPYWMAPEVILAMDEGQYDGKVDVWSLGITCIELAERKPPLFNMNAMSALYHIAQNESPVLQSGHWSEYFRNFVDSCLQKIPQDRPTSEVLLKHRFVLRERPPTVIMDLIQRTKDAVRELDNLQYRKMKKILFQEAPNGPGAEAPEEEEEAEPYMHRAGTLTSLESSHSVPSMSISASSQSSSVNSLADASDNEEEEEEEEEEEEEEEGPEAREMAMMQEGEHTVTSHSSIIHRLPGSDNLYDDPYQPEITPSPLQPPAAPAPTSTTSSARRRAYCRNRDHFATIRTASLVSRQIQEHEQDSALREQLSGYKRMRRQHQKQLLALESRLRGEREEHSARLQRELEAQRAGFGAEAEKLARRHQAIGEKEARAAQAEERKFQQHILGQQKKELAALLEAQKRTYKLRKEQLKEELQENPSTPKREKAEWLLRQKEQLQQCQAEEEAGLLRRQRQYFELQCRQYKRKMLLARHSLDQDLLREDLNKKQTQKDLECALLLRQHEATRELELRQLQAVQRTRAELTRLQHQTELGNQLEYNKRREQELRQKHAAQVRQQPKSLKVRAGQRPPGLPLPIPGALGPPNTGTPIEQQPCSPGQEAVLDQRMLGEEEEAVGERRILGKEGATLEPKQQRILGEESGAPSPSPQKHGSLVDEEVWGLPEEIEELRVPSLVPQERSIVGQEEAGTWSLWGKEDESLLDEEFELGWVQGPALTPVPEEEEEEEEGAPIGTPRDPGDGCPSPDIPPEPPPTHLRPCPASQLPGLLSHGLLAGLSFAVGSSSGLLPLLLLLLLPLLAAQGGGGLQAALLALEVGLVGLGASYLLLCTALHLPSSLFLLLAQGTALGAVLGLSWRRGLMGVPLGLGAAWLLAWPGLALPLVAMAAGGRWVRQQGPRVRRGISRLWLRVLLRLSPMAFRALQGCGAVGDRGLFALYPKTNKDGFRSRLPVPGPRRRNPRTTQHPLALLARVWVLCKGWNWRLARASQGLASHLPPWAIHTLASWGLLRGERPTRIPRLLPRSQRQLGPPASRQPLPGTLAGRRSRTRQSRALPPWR
active: [6] 0.729
inactive: [1] 0.006 | [3] -0.034 | [4] 0.072 | [5] -0.031 | [7] 0.038 | [8] 0.058 | IRAK-1-4 Inhibitor I 0.072

SNAP23 isoform 2 (UniProt O00161)
inactive: erlotinib 0.042 | [1] -0.019 | [2] 0.27 | [3] -0.006 | [5] -0.071 | [6] -0.117 | [7] 0.104 | [8] -0.08 | IRAK-1-4 Inhibitor I 0.057

SNAPC2 (UniProt Q13487)
inactive: erlotinib 0.131 | [2] 0.022 | [4] -0.21 | [5] 0.087 | IRAK-1-4 Inhibitor I -0.166

SMARCA4 isoform 4 (UniProt P51532)
inactive: erlotinib 0.052 | [2] 0.178 | [5] 0.127 | [7] 0.112 | [8] -0.076 | IRAK-1-4 Inhibitor I -0.101

SRC isoform 2 (UniProt P12931)
UniProt P12931, sequence (P12931 whole entry, looked up): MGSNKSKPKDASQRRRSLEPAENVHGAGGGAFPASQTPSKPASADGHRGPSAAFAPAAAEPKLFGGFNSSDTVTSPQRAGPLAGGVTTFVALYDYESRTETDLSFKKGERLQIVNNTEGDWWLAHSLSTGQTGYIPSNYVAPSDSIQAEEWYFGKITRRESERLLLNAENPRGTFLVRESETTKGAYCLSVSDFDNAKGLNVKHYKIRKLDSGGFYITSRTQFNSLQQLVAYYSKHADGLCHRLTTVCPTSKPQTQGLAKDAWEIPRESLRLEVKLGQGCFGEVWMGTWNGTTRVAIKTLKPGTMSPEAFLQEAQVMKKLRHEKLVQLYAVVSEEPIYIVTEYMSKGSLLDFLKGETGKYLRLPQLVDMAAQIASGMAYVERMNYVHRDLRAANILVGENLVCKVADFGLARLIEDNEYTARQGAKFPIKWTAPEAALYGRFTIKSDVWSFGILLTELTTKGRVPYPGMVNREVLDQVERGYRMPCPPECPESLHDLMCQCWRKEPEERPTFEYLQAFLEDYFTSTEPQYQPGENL
inactive: erlotinib -0.073 | [2] 0.028 | [4] 0.102 | [5] -0.063 | [7] -0.018 | [8] -0.069 | IRAK-1-4 Inhibitor I 0.034

SLC25A36 (UniProt Q96CQ1)
UniProt Q96CQ1, sequence (Q96CQ1 whole entry, looked up): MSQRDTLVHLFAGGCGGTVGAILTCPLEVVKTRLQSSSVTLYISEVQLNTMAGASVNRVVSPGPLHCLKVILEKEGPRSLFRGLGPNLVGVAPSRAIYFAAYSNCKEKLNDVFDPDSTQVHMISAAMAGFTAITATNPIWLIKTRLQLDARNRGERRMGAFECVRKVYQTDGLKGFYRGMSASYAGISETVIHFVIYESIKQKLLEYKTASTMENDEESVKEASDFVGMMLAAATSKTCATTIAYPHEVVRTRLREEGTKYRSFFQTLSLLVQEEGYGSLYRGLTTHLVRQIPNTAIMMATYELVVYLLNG
inactive: erlotinib -0.021 | [1] 0.024 | [2] 0.08 | [3] -0.129 | [5] 0.041 | [6] 0.027 | [7] -0.027 | [8] -0.026 | IRAK-1-4 Inhibitor I 0.038

SHB (UniProt Q15464)
inactive: erlotinib 0.003 | [2] 0.033 | [5] -0.014 | IRAK-1-4 Inhibitor I -0.067

SPA17 (UniProt Q15506)
inactive: [1] -0.047 | [3] 0.01 | [4] -0.033 | [5] -0.018 | [6] -0.106 | [7] -0.076 | [8] -0.029 | IRAK-1-4 Inhibitor I 0

TARDBP (UniProt K7EN94)
inactive: [1] 0.293 | [3] -0.12 | [6] -0.12 | [7] 0.001 | [8] -0.19

SLC22A18 (UniProt Q96BI1)
inactive: erlotinib -0.008 | [1] 0.043 | [2] -0.018 | [3] 0.049 | [4] -0.147 | [6] -0.03 | [7] -0.062 | [8] 0.004

SNRPD2 (UniProt K7EJB5)
inactive: erlotinib -0.076 | [1] 0 | [2] -0.036 | [3] -0.106 | [5] -0.12 | [6] 0.055 | [7] 0.088 | [8] 0.037 | IRAK-1-4 Inhibitor I -0.03

STK26 isoform 3 (UniProt Q9P289)
inactive: [7] 0.272 | [8] -0.045

SLC39A13 (UniProt Q96H72)
UniProt Q96H72, sequence (Q96H72 whole entry, looked up): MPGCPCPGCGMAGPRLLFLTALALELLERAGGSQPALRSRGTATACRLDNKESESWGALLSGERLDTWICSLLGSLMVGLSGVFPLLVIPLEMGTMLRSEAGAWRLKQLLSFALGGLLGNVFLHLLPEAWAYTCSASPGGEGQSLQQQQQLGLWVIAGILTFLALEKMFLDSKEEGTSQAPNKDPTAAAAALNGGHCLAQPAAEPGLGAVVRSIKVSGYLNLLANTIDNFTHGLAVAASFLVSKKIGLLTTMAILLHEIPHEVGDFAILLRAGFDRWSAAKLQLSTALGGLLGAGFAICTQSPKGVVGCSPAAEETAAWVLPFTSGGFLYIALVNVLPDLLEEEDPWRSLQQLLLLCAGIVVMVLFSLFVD
inactive: erlotinib 0.344 | [2] 0.063 | [5] -0.252 | IRAK-1-4 Inhibitor I -0.025

TAF1B (UniProt Q53T94)
inactive: [1] -0.283 | [3] -0.123 | [4] -0.001 | [5] 0.024 | [6] 0.013 | [7] 0.345 | [8] 0.123 | IRAK-1-4 Inhibitor I -0.061

STK38L (UniProt Q9Y2H1)
inactive: erlotinib -0.001 | [2] -0.163 | [5] 0.113 | [7] -0.027 | [8] 0.11 | IRAK-1-4 Inhibitor I 0.011

TAF11 (UniProt Q15544)
UniProt Q15544, sequence (Q15544 whole entry, looked up): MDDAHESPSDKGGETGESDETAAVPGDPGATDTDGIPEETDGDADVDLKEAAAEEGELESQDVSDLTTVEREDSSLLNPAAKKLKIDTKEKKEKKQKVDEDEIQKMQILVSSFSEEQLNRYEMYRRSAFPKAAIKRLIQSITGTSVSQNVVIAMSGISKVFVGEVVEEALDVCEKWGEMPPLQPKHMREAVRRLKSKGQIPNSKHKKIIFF
inactive: [1] 0.174 | [3] -0.144 | [5] -0.04 | [6] 0.124 | [7] -0.242 | [8] 0.071 | IRAK-1-4 Inhibitor I 0.051

SKP2 (UniProt Q13309)
inactive: erlotinib 0.06 | [1] -0.053 | [2] -0.063 | [3] 0.027 | [5] -0.023 | [6] -0.029 | [7] -0.027 | [8] 0.044 | IRAK-1-4 Inhibitor I -0.002

STAU1 isoform 3 (UniProt O95793)
inactive: erlotinib -0.006 | [2] -0.016 | [4] -0.103

SLC35A3 isoform 2 (UniProt Q9Y2D2)
inactive: erlotinib -0.036 | [1] 0.057 | [2] 0.077 | [3] 0.001 | [5] -0.166 | [6] -0.006 | [7] -0.036 | [8] -0.002 | IRAK-1-4 Inhibitor I 0.164

SLCO4A1 (UniProt Q96BD0)
inactive: [4] 0.08

SURF2 (UniProt Q15527)
inactive: [1] 0.087 | [3] -0.019 | [4] 0.02 | [5] -0.004 | [6] 0.022 | [7] 0.051 | [8] 0.074 | IRAK-1-4 Inhibitor I 0.035

SIN3B (UniProt O75182)
inactive: [1] -0.167 | [3] -0.018 | [6] 0.046 | [7] -0.071 | [8] 0.132

SIX5 (UniProt Q8N196)
UniProt Q8N196, sequence (Q8N196 whole entry, looked up): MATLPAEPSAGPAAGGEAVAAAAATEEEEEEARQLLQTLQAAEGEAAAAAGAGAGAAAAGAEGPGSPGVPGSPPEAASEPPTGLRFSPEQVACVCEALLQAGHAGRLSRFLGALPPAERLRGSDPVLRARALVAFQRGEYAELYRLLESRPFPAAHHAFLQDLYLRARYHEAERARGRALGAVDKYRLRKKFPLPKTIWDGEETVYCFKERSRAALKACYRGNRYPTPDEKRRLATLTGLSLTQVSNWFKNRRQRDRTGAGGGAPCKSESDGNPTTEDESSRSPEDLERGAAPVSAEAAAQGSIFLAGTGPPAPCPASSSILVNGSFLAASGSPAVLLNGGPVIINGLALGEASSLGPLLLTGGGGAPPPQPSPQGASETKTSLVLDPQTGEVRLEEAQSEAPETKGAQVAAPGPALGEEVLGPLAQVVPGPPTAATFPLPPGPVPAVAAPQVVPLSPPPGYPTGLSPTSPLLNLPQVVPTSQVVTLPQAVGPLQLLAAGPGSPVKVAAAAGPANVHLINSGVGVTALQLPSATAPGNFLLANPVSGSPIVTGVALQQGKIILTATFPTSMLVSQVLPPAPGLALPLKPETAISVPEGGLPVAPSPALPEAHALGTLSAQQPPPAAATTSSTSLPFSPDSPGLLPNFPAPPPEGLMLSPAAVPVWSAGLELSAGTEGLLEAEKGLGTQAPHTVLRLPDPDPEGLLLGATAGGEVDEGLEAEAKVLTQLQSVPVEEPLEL
inactive: erlotinib -0.062 | [2] -0.05 | [4] -0.046 | [5] -0.034 | IRAK-1-4 Inhibitor I -0.141

SLC41A1 (UniProt Q8IVJ1)
inactive: erlotinib 0.176 | [2] -0.042 | [5] 0.018 | [7] 0.024 | [8] -0.014 | IRAK-1-4 Inhibitor I -0.008

SPAG1 (UniProt Q07617)
inactive: [1] -0.045 | [3] -0.089 | [5] -0.034 | [6] -0.063 | IRAK-1-4 Inhibitor I 0.042
active: [4] 1.01

SZT2 (UniProt Q5T011)
inactive: erlotinib 0.043 | [2] -0.089 | [4] 0.134 | [5] -0.013 | [7] -0.004 | [8] 0.016 | IRAK-1-4 Inhibitor I 0.014
